# This is a sample that favours compounds with a hit; in the whole collection about 5.1% have one here.
# NR3A LBD binder: modulates the human NR3A ligand-binding domain. NR3A LBD differential scanning fluorimetry, Tm shift; 0% = protein alone, 100% = glycine-bound protein. Tm shift relative to glycine control, % at 25 µM. 340,000 compounds, 2.5% hits. AID 1259313;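 active = melting temperature shift of at least 10% of the positive control shift, at one fixed dose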
# ANO1 activ: mouse TMEM16A channel activation, primary screen; HEK293 TMEM16A/YFP-H148Q/I152L, iodide quench fluorescence; hits give low values; 340,000 compounds, 0.3% hits; B-score at 10 µM; AID 623877;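 active = fluorescence-ratio B-score plate-corrected deviation score at least 3 library SD below zero, with starting fluorescence score within 5 deviations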;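 also: channel opened by trigger with iodide after compound preincubation; score built on the fluorescence ratio of max minus min over baseline; more negative score means more quench and so TMEM16A activation or potentiation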
# ANO1 block: mouse TMEM16A channel inhibition, primary screen; 310,000 compounds, 1.2% hits; Q8BHY3; AID 588511; normalized B-score (activity score, 25-100; higher = stronger inhibition) at 10 µM; HEK293 TMEM16A/YFP iodide influx fluorescence, ionomycin;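 active = ratio plate-corrected score three or more library SD toward inhibition, starting fluorescence score within five deviations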;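 also: score derived from kinetic fluorescence span divided by baseline fluorescence per well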
# MPTP inh: permeability transition pore inhibition | isolated mouse mitochondria, Ca2+ swelling absorbance, 30 min | 360,000 compounds, 1.4% hits | inhibition, % at 10 µM;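 active = inhibition of 50% or more, scaled per plate between neutral and stimulator controls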;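 also: 0% = DMSO wells given calcium and 100% = 1 mM EGTA wells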
# CRFR2-BP antag: antagonists of CRF-binding protein/CRF-R2 receptor complex; 350,000 compounds, 0.59% hits; inhibition, % at 11.8 µM; AID 588475; HEK293 CRF-R2/CRF-BP, CRF-induced calcium fluorescence;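 active = inhibition of the ligand-induced calcium signal above about 50% at the single tested concentration, limit read from the data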
# CRFR2-BP ag: CRF-BP/CRF-R2 complex agonism. HEK293 CRF-R2/CRF-BP, calcium dye fluorescence (FLIPR); percent of saturating CRF peptide response. 350,000 compounds, 0.46% hits. activation, % at 13.2 µM;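 active = activation of at least 50%, plus an integration ratio under a set limit after plate pattern correction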;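 also: plate controls were neutral control wells without compound for no effect and CRF at EC100 for full effect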
# * marks the source's active call; other numbers are inactive results; i = inactive; · = no result given.
SMILES,NR3A LBD binder,ANO1 activ,ANO1 block,MPTP inh,CRFR2-BP antag,CRFR2-BP ag
COc1cc2c(cc1NC(=O)/C=C/c1cc(OC)c(OC)c(OC)c1)oc1ccccc12,26.9*,i,i,0.3,-17.0,6.0
CSc1ccc(/C=N/NC(=O)c2cccs2)cc1,13.2*,i,i,2.2,-7.7,35.1
CCOc1ccc(CCNC(=O)c2cccc(NC3=NC4CS(=O)(=O)CC4S3)c2)cc1OCC (stereo not drawn),-0.2,i,i,0.5,50.3*,-6.0
CCN(CC)C(=O)C1=C(C)N(CCCOC)C(=O)C(CC(=O)NC2CC2)C1 (stereo not drawn),·,·,·,-0.6,-16.6,16.8
OCc1cccc[n+]1Cc1ccccc1,-0.3,i,i,1.2,7.9,-0.4
Cn1c(=O)c2c(ncn2CC(=O)N/N=C/c2c[nH]c3ccccc23)n(C)c1=O,·,·,i,·,·,·
O=C(COc1ccc(F)cc1)N(Cc1cccs1)C1CCS(=O)(=O)C1 (stereo not drawn),3.0,i,i,-2.2,-62.4,65.6*
N#CC(C#N)=Cc1ccccc1OCc1ccccc1,·,·,i,·,·,·
COc1ccccc1NC(=O)c1nc(S(=O)(=O)Cc2ccccc2)ncc1Cl,5.9,i,i,-1.7,51.0*,-0.1
Cc1ccsc1/C=C1\Oc2cc(O)ccc2C1=O,·,·,·,2.8,-32.4,72.4*
CC(=Nc1ccccc1)C1=C(O)C(CC(C)C)NC1=O (stereo not drawn),-0.2,i,·,-0.7,1.5,-1.9
NC1=NC(=Nc2cccc(S(N)(=O)=O)c2)c2ccccc21,-0.4,i,i,1.9,-4.2,-0.5
N#CCOC(=O)[C@H](Cc1c[nH]c2ccccc12)NS(=O)(=O)c1ccc(Cl)cc1,28.7*,i,i,1.2,-10.3,1.7
Cc1ccccc1NC(=O)COC(=O)CCc1c[nH]c2ccccc12,1.7,i,·,-0.5,-1.8,-0.9
O=C(COc1ccc2c3c(c(=O)oc2c1)CCCC3)NCCCN1CCOCC1,5.1,i,i,-0.1,-20.8,0.3
O=C(Cc1ccc(S(=O)(=O)N2CCOCC2)s1)Nc1ccccc1Br,-0.8,i,i,1.9,29.2,0.2
O=C(NCc1ccccc1)c1cc(C2COCCN2C(=O)c2cccs2)on1 (stereo not drawn),·,·,·,-0.2,·,·
COc1ccc(OC)c(NC(=O)Cn2cc(C#N)c3cc(Br)ccc32)c1,15.1*,i,i,0.5,-2.2,0.5
CCOC(=O)c1cn(Cc2ccc(Cl)cc2Cl)c2cc(C)nn2c1=O,-0.3,i,i,1.9,7.5,-0.2
O=C(N/N=C/c1cn(-c2cccs2)nc1-c1ccccc1)c1ccccc1Br,10.8*,i,i,1.6,-15.0,2.0
CN(CC(=O)OCC(N)=O)S(=O)(=O)c1ccc(Cl)cc1,-0.2,i,i,-0.8,0.5,0.7
Oc1c(Cl)c(Cl)c2ncccc2c1Cl,2.0,i,·,-1.6,0.5,1.0
CN(C)/C=N/c1cc(=O)[nH]c(=O)n1CC1CC1,-1.9,i,i,0.7,0.8,-0.6
O=C1CC(N2CCN(S(=O)(=O)c3ccccc3F)CC2)C(=O)N1c1ccccc1F (stereo not drawn),-0.1,i,·,-0.5,5.1,-0.4
Cc1ccc(NC(=O)c2nc[nH]c2C(=O)NCCN(CCNC(=O)c2[nH]cnc2C(=O)Nc2ccc(C)cc2)CCNC(=O)c2[nH]cnc2C(=O)Nc2ccc(C)cc2)cc1,15.7*,i,·,1.0,5.5,-0.1
SMILES,NR3A LBD binder,ANO1 activ,ANO1 block,MPTP inh,CRFR2-BP antag,CRFR2-BP ag
NS(=O)(=O)c1ccc(CCNC(=O)c2ccc(Cl)c(S(=O)(=O)NCc3ccco3)c2)cc1,-0.5,i,·,2.1,-10.5,-0.1
CCNC(=O)CSc1nc2cc(S(=O)(=O)Nc3ccc(OC)cc3)ccc2o1,1.1,i,i,0.5,-0.2,0.7
Cc1cc2c(NS(=O)(=O)c3ccc(F)cc3)cccc2nn1,-0.1,i,i,3.6,113.4*,-0.5
CC(=O)Nc1ccc(-c2nc3ccc(NC(C)=O)cc3o2)cc1,11.5*,i,i,-0.2,-5.8,3.0
N#Cc1ccc(OCC(=O)Nc2nc(-c3cccnc3)cs2)cc1,0.2,i,·,-0.5,4.5,-0.3
COc1ccccc1CNC(=O)c1cccc(S(=O)(=O)N2CCCC2)c1,4.0,i,·,0.0,14.8,-1.3
O=C(N/N=C\c1cc2c(cc1Cl)OCO2)c1cccs1,0.1,i,i,-1.6,-11.9,-3.0
Cc1cc(C(=O)OCC(=O)Nc2cccc(S(=O)(=O)N3CCOCC3)c2)c(C)o1,2.4,-6.25*,i,3.5,1.0,-1.1
Brc1ccccc1-c1nnc(SCc2nc3ccccc3s2)o1,0.3,i,25*,-1.6,20.3,0.7
Cc1cc(Cl)ccc1N=c1ssnc1Cl,24.2*,i,i,2.6,-8.1,4.3
CC1C(=O)C(C)C(c2cc(Br)ccc2O)NC1c1cc(Br)ccc1O (stereo not drawn),31.9*,i,·,8.4,58.0*,-1.4
Cc1cccc(C(=O)Nc2ccc3ccccc3c2)c1,8.7,i,i,1.2,-4.9,-0.1
COc1cc2c(cc1NC(=O)COC(=O)CNC(=O)c1ccccc1)oc1ccccc12,0.1,i,i,-2.5,76.1*,0.6
COc1ccc(S(=O)(=O)N(C)CC(=O)NCCC2=CCCCC2)cc1OC,12.7*,i,i,-0.4,-11.0,-1.5
Cc1ccc(N2CCN(c3ccc(NCc4nc5ccccc5n4C)cc3)CC2)cc1,12.6*,i,i,0.7,1.7,2.5
CC(C)c1nnc(NC(=O)CCC(=O)NC2CCCc3ccccc32)s1 (stereo not drawn),11.1*,i,i,2.2,-3.5,-1.3
COc1ccc(C(C)NC(=O)c2ccccc2Br)cc1OC (stereo not drawn),-1.2,i,i,-2.3,-6.5,-0.4
Cn1c(CC(=O)Nc2ccc(Cl)cc2)nnc1SCC(=O)N1CCOCC1,1.8,i,i,-2.6,-3.8,0.3

# Assay outcomes: PubChem BioAssay, several laboratories
